Screening results from PubChem.
Rows were chosen to be rich in hits. Some 11% of all compounds tested hit in one or more screens of this group.
NS1 inh – blocks influenza NS1 protein function. Potency, µM (titrated, usually from 46.1 µM). actives 0.4% (n = 270,000); calls by dose curve; further: actives are rising curves; nearly all actives have a fitted effect of over 50% in size
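Read-out: OD600 growth recovery of NS1-expressing budding yeast. Cells grown overnight at 30C in -URA glucose medium, washed, resuspended and diluted 1:100 in 2% galactose assay medium, pH 6.0. Same strain lacking NS1 served as positive control.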
Pf growth 48h – inhibits P. falciparum growth in the first generation, 48 h; P. falciparum luciferase growth in erythrocytes, 48 h; Potency, µM (top dose mostly 28.7 µM), usual class: inhibitors; AID 504832; actives 5.9% (n = 310,000)
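Firefly luciferase activity from engineered P. falciparum reports growth; inhibitors lower the luminescent signal. Cultures contained 2% hematocrit erythrocytes at 0.1% final parasitemia.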
Pf growth 96h – P. falciparum growth inhibition at 96 hours. actives 6.9% (n = 320,000). AID 504834. Potency, µM (series often up to 28.7 µM), usual class: inhibitors. P. falciparum luciferase reporter growth, 96 h
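P. falciparum expressing integrated firefly luciferase, in erythrocytes at 2% hematocrit, 0.05% parasitemia, incubated with compounds 96 h at 37 C, 5% CO2. Growth inhibition read as loss of luminescence; two-generation exposure targets delayed-death apicoplast inhibitors.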
Sm TGR inh – S. mansoni TGR enzyme inhibition; Q962Y6; purified TGR, DTNB reduction, TNB absorbance 405 nm; Potency, µM (doses to about 114 µM), most hits filed as inhibitors; actives 3% (n = 360,000); further: nearly all actives have a fitted effect of over 60% in size
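Kinetic colorimetric format: TGR-catalysed, NADPH-driven DTNB reduction monitored via TNB absorbance. Enzyme dispensed at 20 nM; compound exposure 15 min at room temperature before reaction start.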
AMA1 RON2 block – disrupts binding of P. falciparum AMA1 to RON2; AlphaScreen AMA1-biotinylated RON2 peptide binding; actives 0.2% (n = 360,000); Potency, µM (doses to about 58.2 µM), most hits filed as inhibitors; further: nearly all actives have a fitted effect of over 45% in size
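AMA1 (3D7) with his tag at 25 nM final met compounds first, then biotinylated RON2 peptide at 25 nM; detection used donor plus acceptor beads, 10 µg/mL apiece, read by AlphaScreen after 30 min at room temperature.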
Hits are given with their value; 0 = inactive; ? = inconclusive; - = not tested or not shown; [ ] = dose if it differs, or a comment. Unless noted, the call rests on the fitted dose curve; in most records, active means well fitted curve in the direction sought with a large enough effect; inconclusive means small, poorly fitted or top-dose-only effect, or another doubt; inactive means no such curve, though single readings can be large; an effect the other way counts as inactive or inconclusive.

SMILES	NS1 inh	Pf growth 48h	Pf growth 96h	Sm TGR inh	AMA1 RON2 block
COc1ccc(NC(=S)Nc2cccc3cnccc23)cc1	0	0	0	56µM	0
COc1ccc(CNC(=S)Nc2ccc(-c3ccccc3)cc2)cc1	-	?	?	0	0
CCc1sc(C(=O)NNC(=O)c2cncc(Br)c2)cc1C	-	-	-	-	0
Cc1cccc(N/N=C/c2ccc(O)c(O)c2O)c1	0	?	0	7.08µM	?
COC(=O)C1=C(C)NC(=O)NC1c1ccc2ccccc2c1 (stereo unspecified)	0	?	10µM	0	0
Cc1ccc(NC(=O)CSc2nc(-c3ccccc3Cl)nc3cc(=O)[nH]n23)c(C)c1	-	-	-	0	-
COc1ccc(C(C)(NC(C)=O)c2nc(-c3ccccc3OC)cs2)cc1 (stereo unspecified)	-	-	-	-	0
COc1ccc(/C=N/NC(=S)Nc2ccccc2)cc1COc1ccc(F)cc1	?	10µM	?	0	0
O=C(O)CCC(=O)Nc1cccc(-c2nnc(-c3ccccc3)o2)c1	0	0	?	25µM	0
O=C(O)C1CC(c2cccc(Br)c2)=NO1 (stereo unspecified)	0	0	-	0	0
Cc1cc(Nc2sc(C(=O)c3ccc(F)cc3)c(N)c2C(=O)Nc2ccc(F)cc2)ccc1Cl	-	-	-	0	-
Cc1ccc(CN=c2c([N+](=O)[O-])nn(-c3ccc(Cl)cc3)n2O)cc1	0	0	3.3µM	0	0
O=[N+]([O-])c1ccc(N2CCN(C(=S)Nc3cccc(F)c3)CC2)cc1	0	3.29µM	0	0	0
CCN(C(=O)CN1C(=O)COc2ccc(S(=O)(=O)N3CCOCC3)cc21)c1cccc(C)c1	-	-	-	0	-
Nc1nc(CN2CCc3ccccc3C2)nc(Nc2ccccc2)n1	0	?	-	0	0
CCc1ccc(S(=O)(=O)/N=C2\C=CC(=O)c3ccccc32)cc1	-	2.33µM	?	8.91µM	-
O=C(CSc1nnc(-c2cccs2)n1-c1ccccc1)N1CCOCC1	?	0	-	0	0
CCN1CCOC(=O)C1CC(=O)Nc1cc(C)ccc1OC (stereo unspecified)	-	-	-	18µM	-
O=C(C1CC1)N1CCC(c2nc(-c3ccc(S(=O)(=O)NCC4CCCO4)cc3)no2)CC1 (stereo unspecified)	0	9.28µM	0	0	0
O=C(Nc1ccc(Cl)cc1)c1ccc2c(c1)N(Cc1ccccc1)CCS2	-	-	-	0	-
Cc1ccc(-c2c(C(=O)N/N=C/c3ccc4c(c3)OCO4)nnn2-c2nonc2N)cc1	0	?	?	0	0
CCN1CCOC(=O)C1CC(=O)Nc1ccc(Br)cc1 (stereo unspecified)	-	-	-	7.9µM	-
Cc1cc(C(=O)CSc2nc3ccccc3n2C)c(C)n1C	0	-	0	0	0
COc1ccc(CCNC(=O)COc2ccc(S(=O)(=O)NC3CCCCC3)cc2Cl)cc1	0	13µM	?	0	0
CCCc1nnc(NC(=O)CSc2nnc(-c3ccco3)n2C)s1	0	0	0	0	0
SMILES	NS1 inh	Pf growth 48h	Pf growth 96h	Sm TGR inh	AMA1 RON2 block
COc1ccccc1N1CCN(CC(=O)Nc2ccc(S(=O)(=O)N3CCCCCC3)cc2)CC1	-	?	?	0	0
Cc1onc(-c2ccccc2Cl)c1C(=O)OCN1C(=O)c2ccccc2C1=O	0	0	13.1µM	0	0
COCCNC(=O)C1(C)Cc2c(-c3cccc(NC(C)=O)c3)ccnc2O1 (stereo unspecified)	-	-	-	-	0
O=c1c[n+](CC[n+]2cc(=O)o[nH]2)[nH]o1	0	-	-	-	-
CC(=O)c1cc(-c2ccccc2)n(CC(=O)NC(C)(C)C)c1C	-	0	13µM	0	0
Cc1cccc(-n2c(C)cc(C(=O)C(=O)Nc3nncs3)c2C)c1	-	-	-	0	-
CCCc1nnc(NC(=O)Cc2coc3cc(C)cc(C)c23)s1	-	-	-	0	-
CCn1c(=O)c(=O)n(CC)c2cc(S(=O)(=O)Nc3cc(C)ccc3C)ccc21	0	0	?	0	0
COC(=O)C1C(=O)c2c([nH]c(C(=O)OC3CCCCCC3)c2C)CC1C (stereo unspecified)	0	0	8.28µM	0	0
O=C(NCCOC(=O)c1ccc([N+](=O)[O-])cc1)c1cccnc1	-	0	0	0	0
Cc1cc(Nc2cccc(Cl)c2)n2ncnc2n1	0	0	1.65µM	0	0
CCNC(=S)Nc1cc(-c2ccc(Cl)cc2)[nH]n1	0	0	0	0.891µM	0
CN(Cc1cc(=O)n2ccsc2n1)C1CCCCC1	0	0[1.15 µM]	0	32µM	0
COc1ccc(OCCOC(=O)CNS(=O)(=O)c2ccc(SC)c([N+](=O)[O-])c2)cc1	-	0	0	0	0
O=C(C1CC1)N1CCN(c2ccnc3cc(Cl)ccc23)CC1	-	0	7.38µM	0	0
CC1(C(=O)Nc2cnc3ccccc3c2)CCN1Cc1ccc(-c2ccccc2)o1 (stereo unspecified)	-	-	-	-	0
O=C(NC1CCCCC1)C1CN(S(=O)(=O)c2ccccc2)CCN1S(=O)(=O)c1ccccc1 (stereo unspecified)	0	0	12µM	0	0
CCOc1ccc(CCNC(=O)C2Cc3ccccc3N2C(=O)CC)cc1OCC (stereo unspecified)	-	-	-	0	-
Cc1cc(C)c(NC(=O)Cn2c(=O)n(Cc3ccco3)c(=O)c3ccc(C(=O)NC4CCCC4)cc32)c(C)c1	-	-	-	0	-
Cc1ccc(S(=O)(=O)N2CCCCC2)cc1C(=O)NCC1CCCO1 (stereo unspecified)	0	0	?	0	0
CC(C)(C)c1cc(OS(C)(=O)=O)ccc1O	0	0	0	0	0
COc1ccc(CCNC(=O)C2c3ccccc3C(=O)N2CCC(C)C)cc1OC (stereo unspecified)	0	0	8.28µM	0	0
COc1ccc(Cn2c(=O)c3[nH]cnc3n(-c3ccc(C)cc3)c2=O)cc1	0	?	2.33µM	0	0
CCOC(=O)C1=C(CC)OC(N)=C(C#N)C1c1ccsc1 (stereo unspecified)	0	0	13µM	0	0
CCN1CCN(C(c2cccs2)C(C)NC(=O)c2ccccc2)CC1 (stereo unspecified)	0	0	0	0	0
SMILES	NS1 inh	Pf growth 48h	Pf growth 96h	Sm TGR inh	AMA1 RON2 block
COc1ccc(NC(=O)c2ccc(S(=O)(=O)N3CCCCCC3)cc2)c(OC)c1	0	0	13µM	0	0
O=C(O)CCCNC(=O)/C(=C\C=C\c1ccccc1)NC(=O)c1ccccc1Cl	0	0	0	39.8µM	0
NC(=O)C1CCN(C(c2ccccc2)c2nnnn2C2CCCC2)CC1 (stereo unspecified)	0	0	0	0	0
CC1(C(=O)NCc2cccc3ccccc23)CCN1C(=O)Cc1ccc(-c2ccccc2)cc1 (stereo unspecified)	-	-	-	-	0
COc1ccc(C2c3c(ccc4ccccc34)Oc3ncn4nc(Cc5ccccc5)nc4c32)cc1OC (stereo unspecified)	0	1.7µM	1.5µM	0	0
COc1ccc(-c2nc(CN3CCN(C(=O)c4ccco4)CC3)c(C)o2)cc1OC	0	?	0	28µM	0
CCn1c(SCc2ccc(F)cc2Cl)nnc1-c1nonc1NC(C)=O	-	-	-	0	-
